In the library only some 2.7% were active in any assay of this set; here they are far more common.
GSIS activator: GLuc luminescence reporter in INS-1E cells, primary screen for activators of glucose-dependent secretion of insulin | 370,000 tested, 0.61% active | INS-1E GLuc reporter insulin secretion, 2-3 h | activation, % at 16.6 µM;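 active = lowest replicate activation of at least 40%, so every replicate reaches that level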
Env fusion inh: inhibitors of HIV-1 Env-driven cell-cell fusion, primary screen, HeLa-JRFL effector, CEM21 target cells, luciferase; inhibition, % at 12.3 µM; 360,000 tested, 1.1% active; AID 651610, 2012;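 active = mean replicate inhibition score of at least 50 and every replicate individually at or above 50; inconclusive = only one of the two criteria met; inactive = mean below 50 and not all replicates reaching 50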
PGC1a acetyl inh: inhibitors of PGC1a acetylation signal, primary screen, cell-based, U2OS, AlphaScreen, inhibitor mode; AlphaScreen anti-acetyl-lysine; with virally co-expressed GCN5 acetyltransferase; inhibition, % at 15.6 µM; 350,000 tested, 0.17% active;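 active = every replicate shows inhibition of at least 40%; inconclusive = mean inhibition at least 40% but some replicate below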
CFTR F508del cor: F508del CFTR correction, initial screen, CFBE line, single point; AID 720511, 2013; CFBE cells, YFP halide quenching; stimulated with forskolin plus potentiator P3; % fluorescence drop versus neutral controls; activity (quench increase), % at 7.58 µM; 350,000 tested, 0.36% active;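 active = mean added fluorescence quench of at least 8% versus neutral control, with both replicates also reaching 8%; inconclusive = only one of the mean or replicate conditions met; inactive = mean below 8% and not both replicates reaching 8%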;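 note: cells transiently co-express mutant CFTR-F508del with the halide-sensitive YFP; corrector assay measuring rescue of mutant channel to the surface after 24 h compound exposure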
EWS-Fli block: EWS/Fli-driven NR0B1 reporter inhibitors, primary screen, A673 cells, NR0B1 luciferase, luminescence, MLPCN library; viability-normalised; inhibition, % at 12.6 µM; 350,000 tested, 0.67% active; AID 651661, 2012;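 active = mean inhibition of at least 50% after viability correction, with every replicate also passing that limit; inconclusive = mean reaches 50% but only one of two replicates passes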;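 note: firefly luciferase signal divided by Alamar Blue viability fluorescence both relative to DMSO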
PAX8 inh HTS: inhibitors of PAX8-driven TPO luciferase reporter, primary screen, RMG-I cells, single concentration | 360,000 tested, 1.2% active | inhibition, % at 12.6 µM | SteadyGlo, 24 h;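 active = mean replicate inhibition at least 60% with every replicate also reaching 60%; inconclusive = only one of the two criteria is met; inactive = mean below 60% and not all replicates reaching 60%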;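 note: luciferase light reporting Pax8 driven TPO promoter activity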
Hits are given with their value; 0 = inactive; ? = inconclusive; - = not tested or not shown; ! = not active in a repeat; [ ] = dose if it differs, or a comment.

SMILES | GSIS activator | Env fusion inh | PGC1a acetyl inh | CFTR F508del cor | EWS-Fli block | PAX8 inh HTS
Cc1ccc(N=CC2=C(O)CC(c3ccc(Cl)cc3)CC2=O)cc1 (stereo not given) | 0 | - | - | 0 | 0 | 146
Cc1ccccc1-n1c(=O)c2ccccc2n2cnnc12 | - | 83.2 | - | - | - | -
CCOC(=O)c1oc2ccccc2c1NC(=O)c1ccco1 | 49.2 | 0 | - | 0 | - | 0
COc1ccccc1CNc1ncc(-c2ccc(F)cc2)n1C | 0 | 0 | 0 | 0 | 0 | 0
Cc1ccc(-c2ccc3c(c2)O[C@H](CN(C)C(=O)Nc2ccc(C(F)(F)F)cc2)[C@H](C)CN([C@@H](C)CO)S3(=O)=O)cc1 | 0 | 0 | 0 | 8.6 | 0 | -
Cc1noc(C)c1S(=O)(=O)Nc1ccc2c(c1)C(=O)N([C@@H](C)CO)C[C@H](C)[C@@H](CN(C)Cc1ccc(C(F)(F)F)cc1)OCCCC[C@H](C)O2 | 0 | 0 | 0 | 0 | 0 | 71!
CCCC#Cc1ccc2c(c1)O[C@H](CN(C)Cc1ccncc1)[C@H](C)CN([C@H](C)CO)S2(=O)=O | 0 | 0 | 0 | 0 | 0 | -
COc1cccc(S(=O)(=O)N2CC3(CN(C(=O)Nc4cccc(F)c4)[C@H](CO)c4[nH]c5cc(OC)ccc5c43)C2)c1 | 0 | 80[16.7 µM] | - | 0 | 0 | -
C[C@@H]1CN([C@H](C)CO)C(=O)c2cc(NC(=O)Nc3ccccc3)ccc2O[C@@H](C)CCCCO[C@@H]1CN(C)Cc1ccc(Cl)c(Cl)c1 | 0 | 0 | 0 | 0 | 0 | 86
CCOc1ncccc1C(=O)OCC(=O)c1cccs1 | 50 | - | 0 | 0 | 0 | -
COc1ccc([Si](C)(C)[C@@H]2[C@@H](CCO)O[C@]3(C(=O)N(C)c4ccccc43)[C@H]2C)cc1 | - | 0 | 0 | 0 | 0 | 80.6
Fc1cccc(CN2C[C@@H]3N[C@H](C2)C3c2ccc(-c3cncnc3)cc2)c1 (stereo not given in full) | 0 | - | 0 | 0 | 0 | 0
COc1cccc(-c2nnc3n2N=C(c2cc(OC)ccc2OC)CS3)c1 | - | 0 | 0 | - | - | 0
COc1ccc([N+](=O)[O-])cc1Nc1c2ccccc2nc2ccccc12 | 0 | 79.4 | 0 | 13.2 | 0 | 0
CS(=O)(=O)NNC(=O)C1Cc2c(ccc3ccccc23)O1 (stereo not given) | 0 | 0 | 0 | 0 | 0 | 0
OC1c2cc(Br)ccc2N=C2CCCCCN21 (stereo not given) | 0 | 0 | - | 0 | 0 | 70
Nc1nc(=O)n(C2OC(CO)C(O)C2O)cc1F (stereo not given) | - | 62.4 | 0 | 0 | 0 | 0
CNc1nc(-c2ccccn2)nnc1-c1ccccc1 | - | - | 0 | - | - | -
O=C(CC1CC1)Nc1ccc2c(c1)[C@H]1C[C@@H](CC(=O)NC3CCCC3)O[C@@H](CO)[C@H]1O2 | 0 | 0 | 0 | 0 | 0 | 0
O=[N+]([O-])c1ccccc1S(=O)(=O)Nc1cccc(-c2ccc3nncn3n2)c1 | 89 | 0 | 0 | 0 | 0 | 0
O=C(NCCC1CCCCN1S(=O)(=O)c1ccc(F)cc1)C(=O)NCc1ccncc1 (stereo not given) | 0 | - | 0 | 0 | 0 | 69
COC(=O)CCn1nnc(-c2ccc(C(C)C)cc2)n1 | - | 66 | 0 | - | - | 0
N#C[C@@H]1[C@@H](c2ccccc2-c2ccc(F)cc2)[C@@H](CO)N1c1ncc(-c2ccccc2)s1 | 0 | - | 0 | 0 | 0 | 0
O=C(C[n+]1ccccc1)c1ccc(-c2ccccc2)cc1 | 0 | 0 | 0 | 0 | 0 | 0
O=c1cc(Cl)[nH]c(=O)n1Cc1ccccc1 | 47.5 | 0 | 0 | 0 | 0 | 0
SMILES | GSIS activator | Env fusion inh | PGC1a acetyl inh | CFTR F508del cor | EWS-Fli block | PAX8 inh HTS
N#Cc1nc(COc2ccc(-c3ccccc3)cc2)oc1NCCCN1CCOCC1 | - | - | 0 | - | - | -
NS(=O)(=O)c1ccc(NC(=O)c2cccc3cc4ccccc4nc23)cc1 | - | 0 | - | 18.5 | 0 | 0
O=C(C[C@@H]1CC[C@@H]2[C@H](COC[C@H](O)CN2CC2CCCC2)O1)NCC1CC1 | 0 | - | 0 | 0 | - | 0
CCOC(=O)c1ccc(-c2cccc(-c3cc(=O)oc4cc(OC)cc(OC)c34)c2)cc1 | - | - | 0 | - | - | -
COc1ccc(S(=O)(=O)N(C)C[C@@H]2OCCCC[C@H](C)Oc3ccc(NS(=O)(=O)c4ccc(Cl)cc4)cc3C(=O)N([C@@H](C)CO)C[C@@H]2C)cc1 | 0 | - | 0 | 0 | 0 | 64
COc1ccc(S(=O)(=O)Nc2cccc3c2O[C@H](CN(C)C(=O)Nc2ccc(C(F)(F)F)cc2)[C@H](C)CN([C@@H](C)CO)C3=O)cc1 | 0 | 0 | 0 | 0 | 0 | -
COc1ccc(S(=O)(=O)N(C)C[C@H]2OCCCC[C@@H](C)Oc3ccc(NS(=O)(=O)c4ccc(Cl)cc4)cc3C(=O)N([C@@H](C)CO)C[C@H]2C)cc1 | 0 | - | 0 | 0 | 0 | 69
C[C@@H]1CN(C)C(=O)c2ccccc2O[C@H]1CN(C)C | 0 | - | - | - | - | -
COc1ccccc1C(=O)Nc1cc(C)on1 | 0 | 0 | 0 | 0 | 0 | 0
Cc1ccc(NC(=O)c2cc(S(=O)(=O)NCC3CCCO3)ccc2F)cc1 (stereo not given) | - | 0 | 0 | 0 | 0 | 0
COc1ccc(CNC(=O)CCS(=O)(=O)c2ccc3c(c2)NC(=O)CS3)cc1 | 144.6 | 0 | 0 | 0 | - | 0
Cc1noc(C)c1S(=O)(=O)Nc1ccc2c(c1)C(=O)N([C@@H](C)CO)C[C@H](C)[C@@H](CN(C)C(=O)Nc1ccc(C(F)(F)F)cc1)OCCCC[C@H](C)O2 | 0 | 57[16.7 µM] | 0 | 0 | 0 | 107
CCCNC(=O)Nc1ccc2c(c1)C(=O)N(C)C[C@H](OC)[C@@H](C)CN(Cc1ccncc1)[C@@H](C)CO2 | 0 | 0 | 0 | 0 | 0 | 0
Cc1ccc(-c2ccc3c(c2)O[C@@H](CN(C)C(=O)Nc2ccc(F)cc2)[C@@H](C)CN([C@@H](C)CO)S3(=O)=O)cc1 | 0 | 0 | 0 | 8.5 | 0 | -
CNC[C@H]1OCCCC[C@H](C)Oc2ccc(NC(=O)NC3CCCCC3)cc2C(=O)N([C@@H](C)CO)C[C@@H]1C | 0 | 0 | 0 | 0 | 0 | 0
C=CCNc1sc(C(=O)C2CC2)c(N)c1C#N | 65 | - | 0 | - | - | -
COc1ccc(CCNc2nc(C)nc3c2oc2ccccc23)cc1OC | - | - | 0 | - | - | -
C[C@H](C(=O)N(C)C[C@@H]1OCc2ccccc2-c2ccccc2C(=O)N([C@@H](C)CO)C[C@@H]1C)c1ccccc1 | 0 | 58[16.7 µM] | 0 | 0 | 0 | 0
CCOc1cccc(-c2nn3c(-c4cc(C)[nH]n4)nnc3s2)c1 | - | - | 0 | - | - | -

Source: PubChem (Broad Institute)
